Our source for the Potency, outcome and activity change, negative = cytotoxicity values is PubChem BioAssay (NCATS).

Inconclusive results are not listed. Calls of active or inactive are those of the source. The call rests on the fitted dose curve; in most records, active means well fitted curve in the direction sought with a large enough effect; inconclusive means small, poorly fitted or top-dose-only effect, or another doubt; inactive means no such curve, though single readings can be large; an effect the other way counts as inactive or inconclusive.

Assay [1] can be described thus: P-glycoprotein substrates identified in KB-3-1 adenocarcinoma cell line, qHTS therapeutic library screen (AID 1346986). Further: nearly all actives have a fitted effect of over 60% in size. The essentials: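 72 h cell-killing screen, 500 cells/well, CellTiter-Glo luminescence. Paired lines KB-3-1/KB-8-5-11; P-gp dependence checked by tariquidar co-treatment and HEK-293 MDR-19 versus empty-vector cells.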
Background: qHTS replaces the single test concentration by a dilution series.

Assay [2] can be described thus: P-glycoprotein substrates identified in KB-8-5-11 adenocarcinoma cell line, qHTS therapeutic library screen (AID 1346987). Further: nearly all actives have a fitted effect of over 65% in size. On activity change, negative = cytotoxicity: series mostly up to about 44 µM; on the % scale 0 is the no-effect control and ±100 the full control effect. The essentials:
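Luminescence from CellTiter-Glo, read 5 min after addition, quantified survival of KB-8-5-11 (P-gp-overexpressing) cells exposed to compounds for 72 h. AC50 was derived from concentration-response curves.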

With `COC(=O)C1=COC(OC2OC(CO)C(O)C(O)C2O)C2C(C)CC(=O)C12O` (stereo not drawn), the Potency result in assay [1] and in assay [2] was “inactive” each time.

Regarding `Cc1occc(=O)c1O[C@@H]1O[C@H](CO)[C@@H](O)[C@H](O)[C@H]1O`, the Potency result in assay [1] and in assay [2] was “inactive” in each case.

Regarding `CC1(C)CCC2(C(=O)O)C(O)CC3(C)C(=CCC4C5(C)CCC(OC6OC(CO)C(O)C(O)C6OC6OC(CO)C(O)C(O)C6OC6OCC(O)(CO)C6O)C(C)(C)C5CCC43C)C2C1` (stereo not drawn), the outcome in assay [1] and in assay [2] was “inactive [at 9.29 µM]” throughout.

As for `CCCCNc1nc(N)c2[nH]c(=O)n(Cc3ccc(OCCN(C)C)nc3)c2n1`, the Potency result in assay [1] and in assay [2] was “inactive” in each case.

As to `Cn1cc(CCn2cnc(-c3cnn(C)c3)c2-c2ccc(C#N)cc2)cn1`, the Potency result in assay [1] and in assay [2] was “inactive” in each case.

Take `COc1cnc(-n2cnc(C)n2)c2[nH]cc(C(=O)C(=O)N3CCN(C(=O)c4ccccc4)CC3)c12`: the Potency result in assay [1] and in assay [2] was “inactive” in each case.

Regarding `CC(C)(O)C1OC1C1=CC(=O)C2(C)OC2C1O` (stereo not drawn), the Potency result in assay [1] and in assay [2] was “inactive” each time.

Take `Cc1c(O)cc2c(c1O)COC1(O)CCCOC21` (stereo not drawn): the Potency result in assay [1] and in assay [2] was “inactive” each time.

With `C[C@@H]1O[C@@H](O[C@@H]2\C=C/C=C\C=C/C=C\C[C@H](C)OC(=O)/C=C\[C@H]3O[C@@H]3C[C@H](O)C[C@]3(O)C[C@@H](O)[C@@H](C(=O)O)[C@H](C2)O3)[C@H](O)[C@H](N)[C@@H]1O`, the Potency result in assay [1] and in assay [2] was “inactive” in each case.

As for `COc1cc(CC2COC(c3ccc(OC4OC(CO)C(O)C(O)C4O)c(OC)c3)C2CO)ccc1O` (stereo not drawn), the Potency result in assay [1] and in assay [2] was “inactive” throughout.

For the molecule `O=C(O)CC(CCc1ccccc1)OC1OC(CO)C(O)C(O)C1O` (stereo not drawn), the Potency entry in assay [1] and in assay [2] was “inactive” throughout.

`C=CCc1ccc(O[C@@H]2O[C@H](CO)[C@@H](O)[C@H](O)[C@H]2O)c(O[C@@H]2O[C@H](CO)[C@@H](O)[C@H](O)[C@H]2O)c1`: the Potency result in assay [1] and in assay [2] was “inactive” in each case.

Regarding `COC(=O)C(CC1CCCC1)c1ccc(S(C)(=O)=O)cc1` (stereo not drawn), the Potency result in assay [1] and in assay [2] was “inactive” throughout.

For the molecule `C/C(=C\C(=O)C[C@@]12C(=O)O[C@]3(C)CC[C@H]1C[C@H]23)C(N)=O`, the Potency result in assay [1] and in assay [2] was “inactive” each time.

In the case of `CC(=O)O[C@H]1[C@H](O[C@H]2CC[C@]34C[C@]35CC[C@]3(C)[C@@H]([C@@]6(C)CC[C@@H](C(C)(C)O)O6)[C@@H](O)C[C@@]3(C)[C@@H]5C[C@H](O[C@@H]3O[C@H](CO)[C@@H](O)[C@H](O)[C@H]3O)[C@H]4C2(C)C)OC[C@@H](OC(C)=O)[C@@H]1O`, the Potency entry in assay [1] and in assay [2] was “inactive” throughout.

For the molecule `C/C=C1/[C@H](O[C@@H]2O[C@H](CO)[C@@H](O)[C@H](O)[C@H]2O)OC=C(C(=O)OC)[C@H]1CC(=O)OCCc1ccc(OC(=O)C[C@@H]2C(C(=O)OC)=CO[C@@H](O[C@@H]3O[C@H](CO)[C@@H](O)[C@H](O)[C@H]3O)/C2=C/C)cc1`, the outcome in assay [1] is “inactive [at 9.29 µM]”. Further, in assay [2], the activity change, negative = cytotoxicity was 6.56% [at 9.29 µM] (inactive).

Consider `Cc1cc(C(=O)N2Cc3cnn(C)c3Nc3ccccc32)ccc1CNC(=O)N1CCN(Cc2cc(O)cc(O)c2)CC1`, for which the Potency entry in assay [1] and in assay [2] was “inactive” in each case.

On to `O=C(O)[C@H](Cc1ccccc1)Oc1ccc(-c2ccccc2)cc1`, for which the Potency result in assay [1] and in assay [2] was “inactive” in each case.

In the case of `O=C(O[C@@H]1O[C@H](CO)[C@@H](O)[C@H](O)[C@H]1O)c1ccccc1`, the Potency result in assay [1] and in assay [2] was “inactive” each time.

As to `CC1(C)Oc2ncnc(N)c2N=C1c1ccc(C2CCC(CC(=O)O)CC2)cc1` (stereo not drawn), the Potency result in assay [1] and in assay [2] was “inactive” throughout.

Regarding `CC1(C)CCCC2(C)c3c4c(c(=O)oc(=O)c3=CCC12)=CCC1C(C)(C)CCCC41C` (stereo not drawn), the Potency entry in assay [1] and in assay [2] was “inactive” in each case.

On to `CCc1cccc2c3c([nH]c12)[C@@](CC)(CC(=O)O)OCC3`, for which the Potency result in assay [1] and in assay [2] was “inactive” each time.

For `CC1=C(CC/C(C)=C/C(=O)O)[C@@]2(C)CCCC(C)(C)C2CC1=O` (stereo partly drawn), the Potency result in assay [1] and in assay [2] was “inactive” throughout.

In the case of `C/C(=C\CO)CC/C=C(\C)C(=O)O[C@@H]1O[C@H](CO)[C@@H](O)[C@H](O)[C@H]1O`, the Potency entry in assay [1] and in assay [2] was “inactive” in each case.
